Results as given in PubChem BioAssay AID602410 (Johns Hopkins Ion Channel Center, 2012).
Screen size: about 340,000 compounds; about 2,800 (0.82%) were called active.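 How the source made its calls: active means B-score under library mean minus 4 SD, starting fluorescence ratio at most library mean plus 5 SD; inactive means the rest.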 The full list was thinned out, with actives kept by preference.

Target: Potassium channel subfamily K member 3 (Homo sapiens) (UniProt O14649)
Experiment: blockers of TASK1 two-pore potassium channel – CHO cells, FluxOR thallium flux, B-score, primary screen (AID 602410);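 on B-score: more negative B-score means stronger inhibition of thallium flux through KCNK3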
Conditions: CHO-KCNK3 thallium flux, FluxOR fluorescence, at 10 µM; hits give low values

Potassium channel subfamily K member 3 (Homo sapiens), sequence (O14649 whole entry, looked up): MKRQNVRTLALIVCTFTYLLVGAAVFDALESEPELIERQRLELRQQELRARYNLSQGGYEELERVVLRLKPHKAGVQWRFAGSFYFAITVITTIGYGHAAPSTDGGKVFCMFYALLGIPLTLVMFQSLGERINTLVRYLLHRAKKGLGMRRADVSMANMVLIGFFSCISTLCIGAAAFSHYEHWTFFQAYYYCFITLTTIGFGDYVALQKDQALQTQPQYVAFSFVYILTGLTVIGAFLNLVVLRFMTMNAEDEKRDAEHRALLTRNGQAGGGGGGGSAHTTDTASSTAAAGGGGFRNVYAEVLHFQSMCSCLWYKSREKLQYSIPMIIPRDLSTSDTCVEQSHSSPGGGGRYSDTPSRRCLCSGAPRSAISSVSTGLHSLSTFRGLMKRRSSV

Structure (SMILES)	B-score
O=C(Nc1ccccc1C(=O)N1CCCCC1)c1ccco1	inactive
CC(=O)N1CCCc2cc(S(=O)(=O)N3CCCC(C(=O)N4CCN(c5cccc(Cl)c5)CC4)C3)ccc21 (stereo unspecified)	-9.62 (active)
CCCc1cc(=O)[nH]c(SCC(=O)N2CCN(S(=O)(=O)c3ccc(C)cc3C)CC2)n1	inactive
CC(C)c1cc(C(=O)N/N=C/c2ccoc2)c(O)c(C(C)C)c1	-10.5 (active)
O=C(COc1ccccc1F)Nc1nc(-c2ccccn2)cs1	inactive
CCn1cc(C(=O)NCCCN2CCCCCC2)c(=O)c2cc(S(=O)(=O)N3CCc4ccccc4C3)ccc21	inactive
Cc1nc(NC(CC(C)C)C(=O)O)c2nc(C)oc2n1 (stereo unspecified)	inactive
COCCn1c(=O)[nH]c2cc(C(=O)NCc3cccnc3)ccc2c1=O	inactive
CCC(=O)c1ccc(OC(=O)/C=C/c2cc(OC)c(OC)c(OC)c2)cc1	inactive
O=C(OCN1C(=O)c2ccccc2C1=O)/C(=C\c1ccco1)NC(=O)c1ccccc1	inactive
COc1ccc(CNC(=O)CNC(=O)c2sc3ccccc3c2Cl)cc1OC	inactive
N[C@@H](Cc1ccccc1)C(=O)N1CCC(C(=O)NCC(=O)Nc2ccc(F)cc2)CC1	inactive
Cc1cccc(N(C(=O)Cc2cccs2)C(C(=O)NC2CCCC2)c2ccsc2)c1 (stereo unspecified)	inactive
COCc1cc(C(C)=O)ccc1OC	inactive
CCN(CC(=O)NCc1ccc(F)cc1)S(=O)(=O)c1ccc(Cl)s1	inactive
Cc1cc(NC(=O)C(C)SCC(=O)Nc2ccccc2N2CCCCC2)no1 (stereo unspecified)	inactive
Cc1nc2cccnc2nc1C	inactive
CN(C)CCN(C(=O)C1=COCCO1)c1nc2ccc(Cl)cc2s1	inactive
Fc1cccc2ncnc(OCc3ccccc3)c12	inactive
CCCC(=O)Nc1ccc(Cl)c(NC(=O)c2ccc(Br)o2)c1	-9.33 (active)
COc1ccc(OC)c(C(c2nnnn2C(C)(C)C)N2CCc3ccccc3C2)c1 (stereo unspecified)	inactive
CC(C)CCNC(=O)C(C)N(C(=O)Cn1nnc(-c2ccc(F)cc2)n1)C1CCCC1 (stereo unspecified)	-9.19 (active)
CN(Cc1ccccc1)C(=O)c1ccc(COc2ccccc2)cc1	inactive
CCC(C)(C)n1nnnc1C(c1ccc(OC)c(OC)c1)N1CCN(C(=O)c2ccco2)CC1 (stereo unspecified)	inactive
O=C(NCCc1ccccc1)c1ccc2c(c1)N(Cc1ccccc1)CCS2	-11.6 (active)
O=C(CS(=O)(=O)Cc1ccccc1)Nc1cccnc1	inactive

Structure (SMILES)	B-score
CCOC(=O)CSc1nc2c(c(=O)n(Cc3ccccc3Cl)c(=O)n2C)n1C	inactive
COc1ccc(OCCNS(=O)(=O)Cc2ccccc2)cc1	inactive
O=C1c2ccccc2C(O)N1Cc1ccccc1Cl (stereo unspecified)	inactive
c1n[nH]c(NCc2ccc3c(c2)OCO3)n1	inactive
CCC(CC)C(=O)Nc1cc(C(=O)OC)cc(C(=O)OC)c1	inactive
COC(=O)c1sc(SC)c(S(=O)(=O)C(C)C)c1N/N=C(\C#N)S(=O)(=O)c1ccccn1	inactive
O=S(=O)(c1cccc(-c2cn3ccccc3n2)c1)N1CCCC1	inactive
COc1ccc(Cl)cc1NC(=O)C(C)N1CCc2ccccc21 (stereo unspecified)	-8.75 (active)
O=P(c1cccs1)(c1cccs1)c1cccs1	inactive
CN(C)CCN(C(=O)C1CCCCC1)c1nc2cc3c(cc2s1)OCO3	inactive
CC(C)(CCl)C(=O)Nc1ccc(Sc2ccc(F)cc2)cc1	-12 (active)
O=C(O)Cc1csc(NC(=O)CSc2nnnn2-c2ccc(O)cc2)n1	inactive
CC(C(=O)c1ccc(-c2ccccc2)cc1)[n+]1cccc(Br)c1 (stereo unspecified)	inactive
COC(=O)c1cc(C)sc1NC(=O)CC1Nc2ccccc2NC1=O (stereo unspecified)	inactive
COc1c(N2CCN(C(=S)Nc3ccccc3F)C(C)C2)c(F)cc2c(=O)c(C(=O)O)cn(C3CC3)c12 (stereo unspecified)	inactive
Cc1cc(Nc2cccc(F)c2)n2ncnc2n1	inactive
COc1cc(C(=O)Nc2oc(-c3ccccc3)c(-c3ccccc3)c2C#N)cc(OC)c1OC	-10.4 (active)
COc1ccc2sc(-c3ccc(N(C)C)cc3)c(C#CCO)c2c1	inactive
CC1(C)CC(=O)C/C(=N\NC(=O)c2cccs2)C1	inactive
COc1ccc(-c2cc(C(=O)N(C)Cc3ccc(OC)c(OC)c3OC)c3ccccc3n2)cc1OC	inactive
CCCCc1nc2ccccc2c(NC(=O)CN2CCN(C)CC2)c1CCC	inactive
CCCC(c1nnnn1C(C)(C)C)N1CCN(Cc2ccccc2)CC1 (stereo unspecified)	inactive
CC1CC(C)CN(C(=O)CSc2ccsc2[N+](=O)[O-])C1 (stereo unspecified)	inactive
[O-][n+]1ccc(OCc2ccccc2)cc1	-9.05 (active)
COc1ccc(Nc2ncnc3sc(C)cc23)cc1	inactive
COc1ccc(Cl)cc1NC(=O)NCC1CCN(Cc2ccccc2F)CC1	inactive

Structure (SMILES)	B-score
Cc1cc(C)c(C)c(S(=O)(=O)N[C@@H](C)C(=O)OC(C)C(=O)NC(N)=O)c1C (stereo partly specified)	inactive
COc1ccccc1NC(=O)CN(c1ccccc1OC)S(=O)(=O)c1ccccc1	inactive
Clc1cccc(-c2nc(NCC3CCCO3)c3ccccc3n2)c1 (stereo unspecified)	-10.2 (active)
Cc1cc(O)c(NC(=O)c2ccc(C)c([N+](=O)[O-])c2)cc1C	inactive
O=C(Nc1ccccc1-c1ccccc1)c1cccs1	inactive
FC(F)(F)c1cccc(NC(=S)Nc2cccc(Cl)c2)c1	-10.9 (active)
Cc1cc(OCCCN2CCN(Cc3ccccc3)CC2)ccc1[N+](=O)[O-]	inactive
CC(C)Oc1ccc(C2NC(=O)NC2=O)cc1 (stereo unspecified)	inactive
Cc1cccc2cc(CN(Cc3nnnn3Cc3ccccc3)C3CCCC3)c(=O)[nH]c12	-10.8 (active)
CC(=O)c1ccccc1OCc1ccc(C(=O)c2ccccc2)cc1	-15.7 (active)
COC(=O)c1ccccc1Sc1c(/C=N/OCc2ccc(Cl)cc2)c(C(F)(F)F)nn1C	inactive
Cc1ccccc1-c1nc(CS(=O)(=O)CC(=O)NC(C)c2ccccc2)c(C)o1 (stereo unspecified)	inactive
CC(O)c1nc2ccccc2n1Cc1ccc([N+](=O)[O-])cc1 (stereo unspecified)	inactive
CS/C(=C\C(=O)c1ccco1)Nc1ccccc1Cl	-11.4 (active)
COc1ccc(CN(C)C(C)C(=O)NC2CCCc3ccccc32)cc1 (stereo unspecified)	inactive
CCc1cc(C(c2ccccc2OC)N2CCOCC2)c(NC(=O)c2ccccc2)s1 (stereo unspecified)	-8.97 (active)
CC(=O)c1c(C)[nH]c(C(=O)Nc2cc(S(=O)(=O)N(C)C)ccc2C)c1C	inactive
CCOc1ccc(CN(Cc2ccco2)C(c2cccs2)c2nnnn2C(C)(C)C)cc1 (stereo unspecified)	-10.5 (active)
O=S(=O)(O)CCN1CCOCC1	inactive
CCCCCCC(O)(CCN1CCCCC1)c1ccccc1 (stereo unspecified)	inactive
COc1ccccc1NC(=O)Nc1nc(CC(=O)Nc2ccccc2F)cs1	inactive
C=CCc1cc(S(=O)(=O)c2ccc(O)c(CC=C)c2)ccc1O	-11 (active)
O=S(=O)(Nc1ccc(O)c2ccccc12)c1ccc(OC(F)(F)F)cc1	inactive
N/C(=N\OC(=O)Cc1ccc([N+](=O)[O-])cc1)c1ccccn1	inactive
COc1ccc(-c2nn(C)c(=O)c3ccccc23)cc1CNC(=O)C1CCCCC1	inactive
CC(=O)N(C1=C(Cl)C(=O)c2ccccc2C1=O)c1ccc(C(=O)O)cc1	-11 (active)

Structure (SMILES)	B-score
COc1ccc(C(C)=O)cc1COc1ccc(Cl)c(C)c1	-10.4 (active)
CCn1cc(C(=O)N2CCN(Cc3ccc4c(c3)OCO4)CC2)c2cc(OC)c(OC)cc2c1=O	inactive
COc1ccccc1CNC(=O)COc1ccc(C)nc1[N+](=O)[O-]	inactive
CCCc1cc(C(=O)N2CCCC(CO)(CCCc3ccccc3)C2)n(C)n1 (stereo unspecified)	-9.3 (active)
CCOC(=O)CNC(=O)CSc1ccc2nnc(-c3cccnc3)n2n1	inactive
O=C1CCCN2N=C(SCC(=O)Nc3ccc(Br)cc3)SC2=N1	inactive
COc1ccc(-c2c(NC(=O)c3ccco3)oc3ccc(Cl)cc3c2=O)cc1	inactive
COc1cc(C(=S)NCc2ccccc2)cc(Br)c1O	inactive
CC(=O)Nc1ccc(NC(=O)CN2CCCC(C)C2)c(Cl)c1 (stereo unspecified)	inactive
Cc1ccc(C(=O)NNC(=O)CSc2nnc3ccccn23)cc1	inactive
CCOC(=O)c1sc(-c2cccc([N+](=O)[O-])c2)cc1N	inactive
COc1ccc(-n2c(O)c(C=NCC(c3ccco3)N3CCCC3)c3ccccc3c2=O)cc1OC (stereo unspecified)	inactive
FC(F)(F)c1cccc(N/N=C/c2ccccc2)c1	inactive
COc1cccc(/C=N/Nc2cc(C)nc(-c3ccccc3O)n2)c1O	-11.6 (active)
CN(C(=O)CSc1nnc(-c2ccc(C(C)(C)C)cc2)n1C)C1CCS(=O)(=O)C1 (stereo unspecified)	inactive
CCc1ccccc1NC(=O)NCCN1CCCCC1	inactive
CC(C)n1c(COc2ccccc2)nc2ccccc21	inactive
COc1ccc(S(=O)(=O)c2c[nH]c(=S)[nH]c2=O)cc1Cl	inactive
CCOC(=O)N1CCC(N(CCOC)C(=O)Nc2ccc(C)c(C)c2)CC1	inactive
CCc1nnc(NC(=O)c2cccc(S(=O)(=O)N(C)c3ccc(OC)cc3)c2)s1	inactive
O=C(OCCOCn1cc(Br)c(=O)[nH]c1=O)c1ccccc1	inactive
CS(=O)(=O)Nc1ccccc1N=C(c1ccccc1)c1ccccc1	inactive
C=CCNC(=O)C1CC2c3ccccc3C1c1ccccc12 (stereo unspecified)	inactive
